# Laboratory results taken from PubChem BioAssay (Tox21).
# Records with an inconclusive call do not appear. Activity calls are given as the source filed them. Calls come from the whole dose curve.
# Assay: qHTS assay to identify small molecule agonists of the NFkB signaling pathway - cell viability counter screen (AID 1159515); note: nearly all actives have a fitted effect of over 55% in size
# Details: NFkB-bla ME-180 viability, CellTiter-Glo luminescence, 5 h; series mostly up to 61 µM
# Procedure, shortened: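 NFkB-bla ME-180 cells, 2,000/well, plated overnight at 37 C; compound added for 5 hr at 37 C. Viability read in the same wells as the bla reporter, by CellTiter-Glo luminescence after 30 min at room temperature.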
row,Compound,outcome
1,O=C1NCCN1,inactive
2,C=CCNc1nc(NCC=C)nc(N2CCN(C(c3ccc(F)cc3)c3ccc(F)cc3)CC2)n1,inactive
3,COC(=O)CC(=O)C(C)(C)C,inactive
4,C=CCOC(=O)/C=C\C(=O)OCC=C,inactive
5,CCC(C(=O)OCCN(CC)CC)c1ccccc1 (configuration not stated),inactive
6,CN(C(=O)C(Cl)Cl)c1ccc(OC(=O)c2ccco2)cc1,inactive
7,CCOC(=O)c1ccccc1C,inactive
8,C[N+](C)(C)CCOC(N)=O,inactive
9,CO/N=C1\CN(c2nc3c(cc2F)c(=O)c(C(=O)O)cn3C2CC2)CC1CN (configuration not stated),inactive
10,CN1C(=O)CC(C)(c2ccccc2)C1=O (configuration not stated),inactive
11,NC(=O)Cn1c(=O)cc(CCN2CCN(c3nccc4sccc34)CC2)c2ccc(F)cc21,inactive
12,CC(=O)[C@H]1CC[C@H]2[C@@H]3C[C@H](C)C4=CC(=O)CC[C@]4(C)[C@H]3[C@@H](O)C[C@]12C,inactive
13,COc1cc2c(cc1OC)-c1cc(=Nc3c(C)cc(C)cc3C)n(C)c(=O)n1CC2,inactive
14,O=C(CCC1CCN(Cc2ccccc2)CC1)c1ccc2c(c1)NCCCC2,inactive
15,Cc1occc1C(=O)Nc1ccc(C(=O)N2CCC(F)(F)/C(=C\C(=O)N3CCC(N4CCCCC4)CC3)c3ccccc32)cc1,inactive
16,CCCCCCCCCCOS(=O)(=O)O,inactive
17,CC(CCc1ccc2c(c1)OCO2)NN (configuration not stated),inactive
18,CCOC(=O)OCC,inactive
19,Cc1cnc(C)c(C)n1,inactive
20,COc1ccc([C@@H]2Sc3ccccc3NC(=O)[C@@H]2O)cc1,inactive
21,CC(C)C(=O)O,inactive
22,CCOC(=O)/C=C/C(=O)O,inactive
